# According to PubChem BioAssay (NCI):
# Compounds without any hit were thinned out: in the full panel of roughly 83,000, 20% have a hit.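 Results are percent growth after 48 hours of single-concentration exposure. 100 means growth as in untreated cells, lower positive values show inhibition; negative values down to -100 show cell death.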 A number with no mark means an inactive call. Active and inactive are the calls of the source. The calls were made as follows: active = growth percent below 10; inactive = the rest.
# What was measured:
# Test in all cases: NCI-60 one-dose screen, 48 h (100 = growth as untreated, 0 = no growth, -100 = all killed)
# Settings in all cases: 10 µM unless noted
# SK-MEL-2 melanoma = system: SK-MEL-2 melanoma
# EKVX NSCLC = system: EKVX NSCLC
# SN12C renal = system: SN12C renal
# TK-10 renal = system: TK-10 renal
# CAKI-1 renal = system: CAKI-1 renal
# A498 renal = system: A498 renal
# CCRF-CEM leukemia = system: CCRF-CEM leukemia
# MOLT-4 leukemia = system: MOLT-4 leukemia
# UO-31 renal = system: UO-31 renal
# ACHN renal = system: ACHN renal
SMILES,growth (SK-MEL-2 melanoma),growth (EKVX NSCLC),growth (SN12C renal),growth (TK-10 renal),growth (CAKI-1 renal),growth (A498 renal),growth (CCRF-CEM leukemia),growth (MOLT-4 leukemia),growth (UO-31 renal),growth (ACHN renal)
COP(=O)(OC)C(c1ccc(O)cc1)(c1ccc(O)cc1)c1ccc(O)cc1,101%,113%,105%,124%,94.9%,98.7%,5.74% (active),94.3%,,
O=C(Nc1ccc(Cl)cc1)Nc1nc2ccc(OC(F)(F)F)cc2o1,131%,,92.5%,92.9%,92.7%,119%,80.1%,76.4%,87.9%,89.4%
Nc1ncnc2c1CN(Cc1ccccc1)CC2,103%,110%,,108%,102%,120%,95.5%,102%,76.2%,103%
COc1cc(/C=C/C(=O)C(C(=O)/C=C/c2ccc(OC(=O)CCNc3nnc(C)s3)c(OC)c2)C(=O)CCNc2nnc(C)s2)ccc1OC(=O)CCNc1nnc(C)s1,13.2%,21.9%,-33.9% (active),29.4%,-3.62% (active),49.7%,,-27.9% (active),,
COc1cccc(-c2nc3cc(NC(=O)c4ccc(Cl)c(C#N)c4)ccc3o2)c1,63.8%,,40.2%,-12.5% (active),26.4%,61.6%,71.1%,78.4%,34.3%,36.2%
Cc1cnc2nc(-c3ccc(N(C)C)cc3)cn2c1,101%,91.7%,103%,97.6%,108%,107%,83.3%,91.9%,,112%
Cc1cc(-c2ccccc2)cc(C)n1,98.1%,116%,,103%,103%,116%,102%,100%,78.6%,106%
COc1ccc(NC(=O)c2ccc(-c3ccccc3)cc2)c(C(N)=O)c1,99.6%,,96.6%,118%,103%,97%,90%,84.6%,79.6%,102%
C/C(=C\CCc1ccoc1)CC/C=C(\C)CCCN1CCOCC1,78.7%,,70.5%,61.3%,58.3%,75.7%,29.6%,54.2%,52.3%,76.3%
C/C(=C\CCc1ccoc1)CC/C=C(\C)CCCN1CCSCC1,85.5%,,76.7%,84.9%,80.7%,38.2%,62.9%,79.6%,62.4%,83.8%
C1=C(Cc2ccccc2)n2cnc3ncnc(c32)S1,75%,,86.4%,28.6%,39.6%,99.6%,58.9%,31.2%,48.3%,87.2%
COc1ccc(-c2nc3sc4c(c3c(=O)[nH]2)CCCCCC4)cc1,39.7%,,59.4%,60.5%,47.2%,34.6%,30%,43.4%,62%,65.6%
COc1cc(-c2nc3sc4c(c3c(=O)[nH]2)CCCCCC4)cc(OC)c1OC,16.4%,,22.1%,47.6%,19.9%,-12.3% (active),14.3%,14.6%,27.8%,44.5%
COc1cccc(-c2nc(-c3ccc(N)cc3)co2)c1,99.8%,102%,95.2%,109%,94.7%,100%,,81.8%,,106%
C/C(=C\CCc1ccoc1)CC/C=C(\C)CCCNc1ccc(F)cc1,106%,,76.2%,113%,88.7%,79.7%,58.7%,59.6%,54.6%,97.9%
COc1cccc(N2CCN(c3cccc(C)n3)CC2)c1,94%,106%,105%,123%,82.4%,93.9%,,101%,,108%
NC(=O)c1cc(Br)cc(Br)c1NS(=O)(=O)c1ccccc1,110%,,95.9%,130%,89.8%,96.1%,91.8%,123%,75%,100%
COc1ccc(-n2cnc3cc(C(=O)N4CCCCC4)ccc32)cc1,111%,,95%,110%,98.5%,96.3%,98%,98%,97.4%,97.9%
N#Cc1c(NC(=O)c2ccco2)[n+]([O-])c2ccccc2[n+]1[O-],92.9%,98.7%,93.4%,133%,110%,117%,,85.3%,,110%
Cc1cn(C(C=O)OC(C=O)CO)c(=O)[nH]c1=O (configuration not stated),104%,,102%,103%,105%,111%,98.4%,104%,88.6%,107%
C(#Cc1ccccc1C#Cc1ccccn1)c1ccc(OCCCCCCOc2ccc(C#Cc3ccccc3C#Cc3ccccn3)cc2)cc1,64.2%,42.5%,67.8%,76.2%,57.9%,57.5%,,21.6%,,44.2%
CCOC(=O)Nc1cc(-c2ccc(C)c(NS(C)(=O)=O)c2)nn2c(C)nnc12,13.5%,,32%,-3.12% (active),3.16% (active),-7.14% (active),24.5%,18.9%,-1.22% (active),8.87% (active)
CCOc1cc(/C=C/C(=O)C(C(=O)/C=C/c2ccc(OC(=O)CNc3nnc(C)s3)c(OCC)c2)C(=O)CNc2nnc(C)s2)ccc1OC(=O)CNc1nnc(C)s1,11%,-13.9% (active),-3.17% (active),32.4%,-6.01% (active),-41.7% (active),,-34.3% (active),,-85.2% (active)
Cc1cc(Br)c(C)cc1Br,100%,,108%,105%,95.2%,77.7%,94.4%,87.3%,91.3%,102%
CC(=O)c1ccc(NS(=O)(=O)c2ccc([N+](=O)[O-])cc2)cc1,95.1%,,99.5%,100%,96.9%,90.5%,93.8%,87.1%,77.8%,93.8%
COc1cc(OC)c2c(c1Cl)O[C@]1(C2=O)C(OCc2ccccc2)=CC(=O)C[C@H]1C,2.04% (active),,13.3%,15.9%,10.9%,-0.948% (active),10.4%,14.1%,9% (active),6.86% (active)
COc1ccc(NC(=O)c2ccccc2-c2ccccc2)c(C(N)=O)c1,26.4%,,61.3%,76.1%,41.9%,30.8%,11.7%,20%,40.1%,40.4%
CN(C)c1ccc(-n2nc3ccccc3n2)cc1,102%,76.7%,97.2%,143%,73.5%,96.4%,,82.6%,,96.1%
Cc1nn2c(/C=C3/C(=O)Nc4cc(Cl)ccc43)c(-c3ccccc3)nc2s1,0.603% (active),,-1.6% (active),-55.3% (active),-50.4% (active),80.2%,-14% (active),13.1%,-72.3% (active),-26.5% (active)
